From PubChem BioAssay AID425 (Sanford-Burnham Center for Chemical Genomics, 2006)
Several values for one entry are separate records, joined by “and”; a condition that tells them apart may be missing. Identical values can stand only once. Screen size: about 110,000 compounds; about 190 (0.17%) were called active. No stated cut-off is given here; in the data, active means inhibition above about 50%; inactive means the rest. Only a selection was taken, and actives are over-represented in it overall. Entries with a potency or affinity are not part of this list. A structure can be active in one record and inactive in another.

target: Dual specificity protein phosphatase 6 (Rattus norvegicus) (UniProt Q64346); assay: MKP-3 phosphatase inhibitors, primary screen, biochemical, rat enzyme, in vitro (AID 425); conditions: recombinant MKP-3 phosphatase activity, fluorescence; at 20 µM; stronger effect = higher value;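 further: plate controls were vehicle for no effect and reference inhibitor for full effect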
Sequence (Q64346 whole entry, looked up): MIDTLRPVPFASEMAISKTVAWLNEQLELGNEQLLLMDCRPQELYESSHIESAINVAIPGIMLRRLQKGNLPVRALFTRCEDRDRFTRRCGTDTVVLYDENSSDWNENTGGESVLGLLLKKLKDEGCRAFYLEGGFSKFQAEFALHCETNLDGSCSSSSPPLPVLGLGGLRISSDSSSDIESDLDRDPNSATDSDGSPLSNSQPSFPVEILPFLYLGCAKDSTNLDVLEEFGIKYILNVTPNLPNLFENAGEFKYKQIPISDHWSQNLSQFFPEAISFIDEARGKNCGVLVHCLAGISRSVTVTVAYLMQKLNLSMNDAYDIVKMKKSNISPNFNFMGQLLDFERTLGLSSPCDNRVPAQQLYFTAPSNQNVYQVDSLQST

Structure (SMILES) | inhibition
O=C1C=CC(=O)c2c1c(-c1ccccc1)nn2-c1ccccc1 | 63.4% (active)
COc1ccc(Cn2c(C)ccc2C)cc1 | 0.3% (inactive)
O=C1NC(=O)N(c2ccc(Cl)cc2)C(=O)/C1=C/c1ccc(I)o1 | 23.6% (inactive)
C=CCN1C(=O)/C(=C\c2ccc(-c3ccc([N+](=O)[O-])cc3)o2)C(=O)NC1=S | 25.4% (inactive)
Clc1ccc(-c2ccc(/C=C\c3nc4ccccc4o3)o2)cc1 | 4.5% (inactive)
Cc1cc(C)c2nc3s/c(=C\c4ccc(-c5ccc(Cl)c(C(=O)O)c5)o4)c(=O)n3c2c1 | 19.9% (inactive)
CC(Cc1ccccc1)N=C(N)/C(C#N)=C\c1[nH]c2ccccc2c1O (stereo not given) | 69.4% (active)
Cc1cc(Cl)ccc1OCCCC(=O)NC1CCN(C)CC1 | -4.9% (inactive)
O=C1/C(=C/c2cccc3ccccc23)SC(=S)N1Cc1ccco1 | 1.1% (inactive)
Cc1ccc(C)n1-c1ccc(Cl)c(C(=O)O)c1 | 71.5% (active)
O=C1NC(=O)C(=Cc2ccc(-c3cccc(Br)c3)o2)C(=O)N1 | 52.6% (active)
C=CCN1C(=O)NC(=O)/C(=C\c2ccc(OCc3ccc(Cl)cc3)c(OC)c2)C1=O | 5.1% (inactive)
Cc1ccc2c(c1)C1C=CCC1C(c1ccccc1[N+](=O)[O-])N2 (stereo not given) | 7% (inactive)
CCN1CCN(CCCNC(=O)Cn2cc3c(n2)CCCC3)CC1 | -12% (inactive)
Cc1ccccc1N(CC(=O)N1CCc2ccccc2C1)S(C)(=O)=O | 2.4% (inactive)
O=C1C(N2CCOCC2)=C/C(=N\S(=O)(=O)c2ccc(Cl)cc2)c2ccccc21 | 5.9% (inactive)
O=C(Nc1cccc(NC(=O)c2cccnc2)c1)c1cccnc1 | 5.6% (inactive)
O=C(CSc1ccc(C(=O)O)cc1)Nc1ccccc1 | 0.1% (inactive)
O=C1NC(=O)N(c2ccccc2)C(=O)/C1=C\c1cccn1-c1cccc([N+](=O)[O-])c1 | 4.5% (inactive)
O=c1oc2c(O)c(O)ccc2c2c1CCC2 | 7.2% (inactive)
CC(C)c1ccc(N2C(=O)NC(=O)/C(=C/c3ccc(Br)o3)C2=O)cc1 | 58.6% (active)
CC(=O)Nc1ccc(S(=O)(=O)NN2C(=O)c3ccccc3C2=O)cc1 | 2.6% (inactive)
Cc1ccc(C)n1-c1cc(C(=O)O)cc(C(=O)O)c1 | 32.5% (inactive)
O=C1C2=C(C(c3ccccc3)=NCCN2)C(c2ccc(O)cc2)N1c1ccccc1 (stereo not given) | 0.2% (inactive)
N/C(=N\OC(=O)c1ccccc1I)c1cccnc1 | -4% (inactive)

Structure (SMILES) | inhibition
COc1cc(/C=C2\NC(=S)NC2=O)ccc1OC(=O)C12CC3CC(CC(C3)C1)C2 | -2.6% (inactive)
CSc1nc(N2CCN(CCO)CC2)c2sc3nc(-c4ccco4)c4c(c3c2n1)CCC4 | 0.5% (inactive)
Cc1cc(O)c2c(-c3ccccc3)cc(=O)oc2c1 | -1.9% (inactive)
CC(=O)Nc1ccc(S(=O)(=O)NCC(C)NS(=O)(=O)c2ccc(NC(C)=O)cc2)cc1 (stereo not given) | -11.4% (inactive)
COc1ccc(C2=NN(CN3C(=O)C(=O)c4ccccc43)C(c3ccccc3)C2)cc1 (stereo not given) | 1.1% (inactive)
Cc1cc([N+](=O)[O-])ccc1NCc1ccco1 | 0.4% (inactive)
O=C(NN=C(C1CC1)C1CC1)c1cc2ccccc2cc1O | 1.9% (inactive)
Cc1cc(C(=O)O)ccc1-n1c(C)ccc1C | 55% (active) and 10.8% (inactive)
CN(Cc1ccccc1)c1oc(-c2ccco2)nc1C#N | -1.5% (inactive)
Cc1nn(-c2ccccc2)c(C)c1Sc1ccc(Br)cc1 | 0.2% (inactive)
Cn1c(O)c(/C=C2/C=CC=N2)c(=O)n(-c2ccccc2)c1=S | 95.6% (active)
Cc1ccc(S(=O)(=O)/N=C2\C=CC(=O)C=C2Cl)cc1 | -0.1% (inactive)
Brc1ccc(-c2nc(Cc3ccccc3)no2)cc1 | -2.5% (inactive)
Cc1cc([N+](=O)[O-])ccc1N1C(=O)c2ccccc2C1=O | -1.5% (inactive)
O=C1C=C/C(=N\S(=O)(=O)c2cccc([N+](=O)[O-])c2)c2ccccc21 | 78.3% (active)
O=C1NC(=S)N(c2cccc(Cl)c2)C(=O)/C1=C\c1ccc(N2CCCC2)cc1 | 19.3% (inactive)
Cc1c(Cl)cccc1N=C1NC(=O)/C(=C/c2ccc(O)c([N+](=O)[O-])c2)S1 | 18.5% (inactive)
CCc1ccc(S(=O)(=O)Nc2ccc(OC(=O)c3ccc(Cl)cc3)cc2)cc1 | 0.4% (inactive)
O=C1N=c2ccccc2=C1c1s/c(=N/N=C2/C(=O)Nc3ccccc32)n(-c2ccc(O)cc2)c1O | 69.8% (active)
CCOC(=O)Cn1nc(-c2ccccc2)nc1-c1ccccc1 | -8% (inactive)
Cc1ccc(-c2nc(CS(=O)CC(=O)NCCC(C)C)c(C)o2)cc1 (stereo not given) | -10.1% (inactive)
Cc1nc(C)n(C)c(=O)c1-c1ccccc1 | -0.4% (inactive)
O=c1/c(=C/c2ccc(-c3ccccc3)o2)sc2nc3ccccc3n12 | -5.1% (inactive)
O=[N+]([O-])c1ccc(S(=O)(=O)NCCOc2ccccc2Cl)cc1 | -1.1% (inactive)
O=C(O)c1cc(-c2ccc(C=C3C(=O)c4ccccc4C3=O)o2)ccc1O | 47.2% (inactive)

Structure (SMILES) | inhibition
Cn1cccc1Cc1nnc(SCC(=O)Nc2nc3ccccc3s2)n1CCc1ccccc1 | -4.6% (inactive)
N#Cc1ccc(N=Cc2cccc(O)c2O)cc1 | -1.9% (inactive)
COc1ccc(/C=C(\NC(=O)c2ccccc2)C(=O)NCC(C)C)cc1OC | 3% (inactive)
Cc1ccc(N2CC(C(=O)Nc3ccc(N(C)C)cc3)CC2=O)cc1 (stereo not given) | 2.6% (inactive)
O=C1/C(=C/c2cc3c(cc2[N+](=O)[O-])OCO3)Sc2ccccc21 | -0.9% (inactive)
CNc1ccc2[nH]nc3c2c1C(=O)c1ccccc1-3 | -22.4% (inactive)
Cc1cc(NC(=O)CSc2ccc(-c3nc4cc(C)c(C)cc4[nH]3)cn2)no1 | 0.6% (inactive)
CCOC(=O)C1=C(C)N=c2s/c(=C\c3ccc(OCC)cc3)c(=O)n2C1c1ccccc1 (stereo not given) | 2.8% (inactive)
O=C(O)C1Nc2c(cccc2[N+](=O)[O-])C2C=CCC12 (stereo not given) | 79% (active)
O=C(COc1ccc(Cl)cc1)Nc1ncccn1 | -2.2% (inactive)
O=C(O)/C=C/C(=O)Nc1ccc(NC(=O)c2ccccc2)c(Cl)c1 | 1.5% (inactive)
c1ccc(-c2noc(C34CC5CC(CC(C5)C3)C4)n2)nc1 | -5.1% (inactive)
O=C(NCC1CCCO1)c1cc2nc(-c3ccco3)cc(C(F)(F)F)n2n1 (stereo not given) | 0.3% (inactive)
Cc1onc(-c2ccccc2Cl)c1C(=O)NCc1cccs1 | 5.5% (inactive)
Cc1ccc(S(=O)(=O)/N=C2\C=C(n3cnc4ccccc43)C(=O)c3ccccc32)cc1 | 36.8% (inactive)
CN1CCN(/N=C/c2ccc([N+](=O)[O-])s2)CC1 | 2.9% (inactive)
Cc1ccc(S(=O)(=O)NCC(C)NS(=O)(=O)c2ccc(C)cc2)cc1 (stereo not given) | 69.6% (active)
Cc1ccc(-n2c3c(cc(C(=O)NCCCN4CCOCC4)c2=O)C(=O)CC(C)(C)C3)cc1 | -7.6% (inactive)
Cc1ccc(-n2nc(-c3ccccc3)c3c2C(=O)C=CC3=O)cc1 | 38.9% (inactive)
COc1cccc(-c2cc(C(=O)Nc3c(C)nn(Cc4ccccc4)c3C)no2)c1 | 0.1% (inactive)
CCOc1ncccc1C(=O)OCC(=O)NCCc1ccc(OC)cc1 | 1.6% (inactive)
O=C(Cn1nc(Cc2cccnc2)c2ccccc2c1=O)Nc1ccc2c(c1)OCO2 | -0.1% (inactive)
Cc1ccnc(NS(=O)(=O)c2ccc(NC(=O)c3cccc(I)c3)cc2)n1 | 1.1% (inactive)
COC(=O)C1=C(C)NC(=O)NC1c1ccc(OCCO)c(OC)c1 (stereo not given) | 4.3% (inactive)
Oc1c(Br)ccc(Cl)c1C=Nc1cccc2nsnc12 | 117% (active)

Structure (SMILES) | inhibition
CCOC(=O)c1c2c(n(C)c1CNC(C)C)C(=O)C(=O)c1ccc(Br)cc1-2 | 117% (active)
CCCC1=NN2C(=N)/C(=C/c3cc(OC)ccc3OC)C(=O)N=C2S1 | 1.4% (inactive)
CN(C)CCC(=O)c1ccc(O)cc1 | 3.3% (inactive)
CC(C)(C)C1=CC(=O)C=C(C(C)(C)C)C1=O | 6.8% (inactive)
O=C1NC(=O)/C(=C\c2ccc(-c3ccc(C(=O)O)cc3)o2)S1 | 2.5% (inactive)
COCCOC(=O)C1=C(C)NC(=O)CC1c1cccc(Cl)c1 (stereo not given) | 3.6% (inactive)
Cc1cccc(C)c1NC(=O)c1ccc2c(c1)OCCO2 | 2.1% (inactive)
O=C(c1ccc([N+](=O)[O-])cc1)N1CCN(Cc2ccccn2)CC1 | 1.2% (inactive)
O=C1C=Cc2ccccc2/C1=N/Oc1ccc2noc3c2c1C(=O)c1ccccc1-3 | 65.3% (active)
CC(C)(C)C(=O)/C=C(\N)c1ccccn1 | -3.7% (inactive)
Cc1ccc2c(c1)C1C=CCC1C(c1ccc([N+](=O)[O-])cc1)N2 (stereo not given) | 3.4% (inactive)
Cc1cc2nc3s/c(=C/c4ccc(-c5ccc(Cl)cc5)o4)c(=O)n3c2cc1C | 0.8% (inactive)
CN(C)c1ccc(/C=C2/SC(N=Nc3c(O)[nH]c4ccccc34)=NC2=O)cc1 | 28.7% (inactive)
Oc1[nH]c2ccccc2c1N=Nc1nc(-c2ccccc2)c2cc(Br)ccc2n1 | 12% (inactive)
O=[N+]([O-])c1ccc(C=NC23CN4CN(CN(C4)C2)C3)s1 | 94.6% (active)
O=C(O)c1cccc(NC2=C(Cl)C(=O)N(c3ccc(Cl)cc3)C2=O)c1 | 7.4% (inactive)
O=S(=O)(c1cc(Cl)cc(Cl)c1O)c1cc(Cl)cc(Cl)c1O | -3.1% (inactive)
O=C1/C(=C\c2cc3c(cc2[N+](=O)[O-])OCO3)SC(=S)N1c1ccccc1 | 5.2% (inactive)
Cc1nonc1NC(=O)Nc1cccnc1 | -4.7% (inactive)
O=C1NN(c2ccccc2)C(=O)/C1=C/c1ccc(-c2ccccc2)o1 | 7.9% (inactive)
CCOCCOC(=O)c1ccc(NC(=O)/C=C/c2ccc(OC)c(Br)c2)cc1 | 2.5% (inactive)
Cc1ccccc1C=Nc1ccc(O)cc1 | 112% (active)
Cc1c(Cl)cccc1NC(=O)C(=O)NCc1ccc2c(c1)OCO2 | 0.1% (inactive)
O=[N+]([O-])c1ccc(C2Nc3c(I)cccc3C3C=CCC32)cc1 (stereo not given) | 4.4% (inactive)
CC(=O)Nc1ccc(S(=O)(=O)Nc2cc(C)ccc2C)cc1 | 0.4% (inactive)
